Data from PubChem BioAssay AID743365 (National Center for Advancing Translational Sciences (NCATS), 2014).
Square brackets hold non-standard residues; d marks the D form. Peptide text beside a SMILES is read from it. Orn = NCCC[C@H](N)C(=O)O

Assay: qHTS profiling of inhibitors of Plasmodium falciparum (DD2) proliferation (acoustic dispense)
Details: P. falciparum Dd2 in erythrocytes, SYBR Green DNA, 72 h; at 49.8 µM (top of the series) unless noted
From the text: Plasmodium falciparum is a virulent malarial parasite that kills 1-2 million people worldwide each year. Transmitted by mosquitoes, the sporozoite form of the parasite enters the blood stream to infect hepatocytes, where they become merozoites that infect red blood cells (erythrocytes). Within erythrocytes, merozoites begin a […] cycle of growth and division, after which the parasite is released to infect new red blood cells. Gametocytes, which form within erythrocytes as well, circulate in the bloodstream and are ingested by the mosquito, thereby completing the life cycle. To profile malarial isolates for differential chemical responses and to identify inhibitors of malarial growth, an assay that measures P. falciparum growth and replication within erythrocytes was employed. This assay uses a DNA binding fluorescent dye (SYBR Green) to detect parasite DNA following cell lysis. Because mature erythrocytes lack DNA, only Plasmodium-derived DNA is detected.
The SYBR Green viability assay was adapted from a method described previously (Plouffe et al., 2008). For screening 3 ul culture medium was dispensed into 1536 well black clear bottom plates (Aurora Biotechnologies) using a Multidrop Combi (Thermo Fisher Scientific Inc.), 23 nL of compounds in DMSO were added by an acoustic dispenser (EDC Biosystems), and 5 ul of erythrocytes infected with P. falciparum (0.3% parasitemia, 2.5% hematocrit final concentration) were added. The plates were incubated at 37 C in a humidified incubator in 5% CO2 for 72 h, and 2 ul lysis buffer (20 mM Tris HCl, 10 mM EDTA, 0.16% saponin, 1.6% triton X, 10X SYBR Green I supplied as 10,000X […] by Invitrogen) was added to each well. The plates were mixed for 25 sec with gentle shaking and incubated overnight at room temperature in the dark. The following morning, fluorescence intensity at 485(14) nm excitation and 535(25) nm emission wavelengths was measured on an EnVision (Perkin Elmer) plate reader. Plate reads were normalized relative to the control inhibitor (0.29 uM artemisinin) and vehicle (DMSO) wells present on each plate and then corrected by an algorithm using vehicle-only control plates at the beginning and end of the compound plate stack.

Structure (SMILES)	parasite growth, lower = inhibition
CC(C)N=C(N)N=C(N)Nc1ccc(Cl)cc1	-0.338%
CS[C@H]1SC[C@@H]2C(=O)N(C)[C@H](C(C)C)C(=O)OC[C@H](NC(=O)c3cnc4ccccc4n3)C(=O)N[C@H](C)C(=O)N(C)[C@@H]1C(=O)N(C)[C@H](C(C)C)C(=O)OC[C@H](NC(=O)c1cnc3ccccc3n1)C(=O)N[C@H](C)C(=O)N2C	0.25%
CCN[C@H]1C[C@H](C)S(=O)(=O)c2sc(S(N)(=O)=O)cc21	0.306%
CN[C@@H]1C[C@H]2O[C@@](C)([C@H]1OC)n1c3ccccc3c3c4c(c5c6ccccc6n2c5c31)C(=O)N[C@H]4O	0.898%
Cn1c2ccccc2c2c3c(c4c5ccccc5n(CCC#N)c4c21)CNC3=O	70.2%
CN(C(=O)OC(C)(C)C)[C@@H](Cc1ccc(O[S+](=O)([O-])c2cccc3cnccc23)cc1)C(=O)N1CCN(C(=O)OCc2ccccc2)CC1	-0.325%
COC(=O)[C@]12CCC(C)(C)C[C@@H]1[C@@H]1C(=O)C=C3[C@@]4(C)C=C(C#N)C(=O)C(C)(C)[C@@H]4CC[C@@]3(C)[C@]1(C)CC2	23.1%
C[C@H](Cn1cnc2c(N)ncnc21)OCP(=O)(O)O	98%
CCc1cc(Nc2nccc(-c3c(-c4ccc(OC)c(C(=O)Nc5c(F)cccc5F)c4)nc4ccccn34)n2)c(OC)cc1N1CCC(N2CCN(S(C)(=O)=O)CC2)CC1	-0.192%
Cc1cn[nH]c1	23.6%
CC(C)C[C@@H]1NC(=O)[C@H](CCCN)NC(=O)[C@H](C(C)C)NC(=O)[C@@H]2CCCN2C(=O)[C@@H](Cc2ccccc2)NC(=O)[C@H](CC(C)C)NC(=O)[C@H](CCCN)NC(=O)[C@H](C(C)C)NC(=O)[C@@H]2CCCN2C(=O)[C@@H](Cc2ccccc2)NC1=O (cyclo(V[Orn]L[dF]PV[Orn]L[dF]P))	0.52%
CCN(CC)CCNC(=O)c1c(C)[nH]c(C=C2C(=O)Nc3ccc(F)cc32)c1C	-0.534% [at 100 µM]
CCC(C=C[C@@H]1OC(=O)C=C[C@H]1C)=C[C@H](C)CC=CC(C)=C[C@@H](C)C(=O)[C@@H](C)[C@H](O)[C@@H](C)CC(C)=CC(=O)O	97.6% [at 1.88 µM]
CCNC(=O)c1noc(-c2cc(C(C)C)c(O)cc2O)c1-c1ccc(CN2CCOCC2)cc1	112%
CCS(=O)(=O)Nc1ccc2[nH]c(O)c(C(=Nc3ccc(CN4CCCCC4)cc3)c3ccccc3)c2c1	-0.594%
Nc1ccc(-c2ccc3ncc4ccc(=O)n(-c5cccc(C(F)(F)F)c5)c4c3c2)cn1	-0.538%
COc1ccc(-c2cc3c(C)nc(N)nc3n(C3CCC(OCCO)CC3)c2=O)cn1 (stereo not given)	-0.346%
C=CCNC1=C2C[C@@H](C)C[C@H](OC)[C@@H](O)[C@@H](C)C=C(C)[C@H](OC(N)=O)[C@@H](OC)C=CC=C(C)C(=O)NC(=CC1=O)C2=O	0.49%
Cc1cn(-c2cc(NC(=O)c3ccc(C)c(Nc4nccc(-c5cccnc5)n4)c3)cc(C(F)(F)F)c2)cn1	7.6%
Cc1cnc(Nc2ccc(CN3CCOCC3)cc2)nc1Nc1cccc(S(=O)(=O)NC(C)(C)C)c1	0.192%

Structure (SMILES)	parasite growth, lower = inhibition
COCCn1c2c([n+](Cc3cnccn3)c1C)C(=O)c1ccccc1C2=O	-0.378%
Cn1cc(CNCC2CCN(c3ncc(C(=O)NO)cn3)CC2)c2ccccc21	0.158%
CC[C@@]1([C@@H]2O[C@@H]([C@H]3O[C@@](O)(CO)[C@H](C)C[C@H]3C)C[C@H]2C)CC[C@H]([C@]2(C)CC[C@]3(C[C@H](O)[C@@H](C)[C@@H]([C@@H](C)[C@@H](OC)[C@H](C)C(=O)O)O3)O2)O1	-0.231% [at 23.2 µM]
CO[C@H]1C=CO[C@@]2(C)Oc3c(C)c(O)c4c(O)c(c(C=NN5CCN(C)CC5)c(O)c4c3C2=O)NC(=O)C(C)=CC=C[C@H](C)[C@H](O)[C@@H](C)[C@@H](O)[C@@H](C)[C@H](OC(C)=O)[C@H]1C	-0.189% [at 16.5 µM]
Cc1[nH]c2ccccc2c1CCNCc1ccc(C=CC(=O)NO)cc1	-0.777%
CSc1cccc(Nc2ncc3cc(-c4c(Cl)cccc4Cl)c(=O)n(C)c3n2)c1	3.85%
C#Cc1cccc(Nc2ncnc3cc(OC)c(OCCCCCCC(=O)NO)cc23)c1	-0.648%
Nc1cccc(-c2csc(NC(=O)CCCCCCC(=O)NO)n2)c1	-0.461%
COC(=O)c1ccc2c(C(=Nc3ccc(N(C)C(=O)CN4CCN(C)CC4)cc3)c3ccccc3)c(O)[nH]c2c1	14.8%
CN(Cc1cnc2nc(N)nc(N)c2n1)c1ccc(C(=O)N[C@@H](CCC(=O)O)C(=O)O)cc1	-0.378%
O=C1c2c(O)ccc(O)c2C(=O)c2c(NCCNCCO)ccc(NCCNCCO)c21	-3.56%
C=C[C@@H]1CN2CCC1C[C@@H]2C(O)c1ccnc2ccc(OC)cc12 (stereo not given in full)	1.83%
C[C@H]1c2cccc(O)c2C(O)=C2C(=O)[C@]3(O)C(O)=C(C(N)=O)C(=O)[C@@H](N(C)C)[C@@H]3[C@@H](O)[C@@H]21	1.85%
CC[C@]1(O)C[C@H]2CN(CCC3=c4ccccc4=N[C]3[C@@](C(=O)OC)(c3cc4c(cc3OC)N(C)[C@H]3[C@@](O)(C(N)=O)[C@H](O)[C@]5(CC)C=CCN6CC[C@]43[C@@H]65)C2)C1	3.44%
C[C@@H]1CCC2[C@@H](C)[C@@H](O)O[C@@H]3O[C@@]4(C)CC[C@@H]1[C@@]23OO4 (stereo not given in full)	-0.395%
COc1cc2c(Oc3ccc(NC(=O)C4(C(=O)Nc5ccc(F)cc5)CC4)cc3F)ccnc2cc1OCCCN1CCOCC1	0.0003%
C=CCNc1c(O)cc2c(O)c1C[C@@H](C)C[C@H](OC)[C@@H](O)[C@@H](C)C=C(C)[C@H](OC(N)=O)[C@@H](OC)C=CC=C(C)C(=O)N2	-0.701%
CS(=O)(=O)CCNCc1ccc(-c2ccc3ncnc(Nc4ccc(OCc5cccc(F)c5)c(Cl)c4)c3c2)o1	5.58%
CCC[C@H](Nc1nc(-c2ccc(NC(=O)NCC)c(OC)c2)ncc1C)c1cccnc1	1.45%
CO[C@H]1O[C@@H]2O[C@@]3(C)CC[C@@H]4[C@@H](C)CC[C@@H]([C@H]1C)[C@@]24OO3	-0.475%
